In PubChem BioAssay:
Several values for one entry are separate records, joined by “and”; a condition that tells them apart may be missing. Identical values can stand only once. Records with an inconclusive call do not appear. Activity calls are given as the source filed them.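 How the source made its calls, unless noted: active means normalized viability below 100% at a tested concentration; inactive means the rest.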

Experiments:
[1] = viability loss in pontine glioma line – cell-based, SU-DIPG-XVII, MIPE5.0, CellTiter-Glo, qHTS, dose response (AID 1347060; cut-off not given, nearly all actives have AC50 up to about 26 µM;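 on AC50: cells exposed to compound for 48 hours before viability readout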); details: CellTiter-Glo ATP luminescence
[2] = viability loss in pontine glioma line – cell-based, SU-DIPG-IV, MIPE4.0, CellTiter-Glo, qHTS, dose response (AID 1347063; cut-off not given, nearly all actives have AC50 up to about 30 µM;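 further: compound exposure lasted 48 hours before the viability readout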); details: CellTiter-Glo ATP luminescence
[3] = viability loss in pontine glioma line – cell-based, SU-DIPG-XXV, MIPE5.0, CellTiter-Glo, qHTS, dose response (AID 1347065; cut-off not given, nearly all actives have AC50 up to about 26 µM;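 further: cells exposed to compound for 48 hours before ATP readout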); details: CellTiter-Glo ATP luminescence
[4] = JHH-DIPG-1 glioma cell viability, MIPE5.0 library, CellTiter-Glo luminescence, qHTS (AID 1347067; cut-off not given, nearly all actives have AC50 up to about 26 µM;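 further: cells exposed to compound for 48 hours before readout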); details: JHH-DIPG-1 glioma viability, CellTiter-Glo ATP luminescence
[5] = growth inhibition of DIPG cells – cell-based, MIPE5.0 library, qHTS (AID 1347068; cut-off not given, nearly all actives have IC50 up to about 30 µM); details: SU-DIPG-XXV viability
[6] = drug combination growth inhibition, ovarian cancer – cell-based, oncology-focused library, rucaparib conditional, profiling panel (AID 1508598); details: patient-derived ovarian cancer cells, CellTiter-Glo viability, 144 h, stronger effect = lower value
[7] = compounds altering HSF1 focus formation in cells – imaging, Selleck Cancer Library (AID 1347162; in the data active means plate-normalised HSF1 focus index below about 0.46); details: human cells, HSF1 nuclear foci imaging, at 10 µM; SSMD: measured here: HSF1 foci SSMD mean; cell count: measured here: cell number; plate-normalised HSF1 focus index: stronger effect = lower value
[8] = viability loss in pontine glioma line – cell-based, SU-DIPG-XIII, MIPE5.0, CellTiter-Glo, qHTS, dose response (AID 1347064; cut-off not given, nearly all actives have AC50 up to about 23 µM;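 on AC50: cells exposed to compound for 48 hours before the viability read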); details: CellTiter-Glo ATP luminescence
[9] = growth inhibition of DIPG cells – cell-based, MIPE4.0 library, CellTiter-Glo luminescence, qHTS (AID 1347066; cut-off not given, nearly all actives have AC50 up to about 30 µM;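 further: cells exposed to compound for 48 hours before readout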); details: SU-DIPG-VI viability, CellTiter-Glo ATP luminescence
[10] = viability loss with induced miR-34 in A549 – imaging, A549 dox-inducible miR-34, nuclei and caspase counts, primary screen (AID 1347080;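 active means compounds whose cell count with miR-34 switched on is under 0.7 times the count with it off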); details: A549 miR-34 inducible, Hoechst nuclei count, 48 h
[11] = MELAS cybrid and Rieske KO viability enhancers – cell-based, MELAS cybrids, Rieske KO mouse fibroblasts, CellTiter-Glo, primary screen (AID 1508586;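 active means mean z-score across replicates of 1.96 or higher in either the MELAS or the Rieske mutant cell line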;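 further: z relative to plate mean and SD of compound and empty wells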); details: low glucose
[12] = at 0.000305 µM, OCI-C5x cells, with rucaparib 10 µM, 100% = cells with rucaparib alone
[13] = at 0.000305 µM, OCI-C5x cells, without rucaparib
[14] = at 0.000305 µM, OCI-P5x cells, with rucaparib 20 µM, 100% = cells with rucaparib alone
[15] = at 0.000305 µM, OCI-P5x cells, without rucaparib
[16] = at 0.00122 µM, OCI-C5x cells, with rucaparib 10 µM, 100% = cells with rucaparib alone
[17] = at 0.00122 µM, OCI-C5x cells, without rucaparib
[18] = at 0.00122 µM, OCI-P5x cells, with rucaparib 20 µM, 100% = cells with rucaparib alone
[19] = at 0.00122 µM, OCI-P5x cells, without rucaparib
[20] = at 0.00488 µM, OCI-C5x cells, with rucaparib 10 µM, 100% = cells with rucaparib alone
[21] = at 0.00488 µM, OCI-C5x cells, without rucaparib
[22] = at 0.00488 µM, OCI-P5x cells, with rucaparib 20 µM, 100% = cells with rucaparib alone
[23] = at 0.00488 µM, OCI-P5x cells, without rucaparib
[24] = at 0.0195 µM, OCI-C5x cells, with rucaparib 10 µM, 100% = cells with rucaparib alone
[25] = at 0.0195 µM, OCI-C5x cells, without rucaparib
[26] = at 0.0195 µM, OCI-P5x cells, with rucaparib 20 µM, 100% = cells with rucaparib alone
[27] = at 0.0195 µM, OCI-P5x cells, without rucaparib
[28] = at 0.0781 µM, OCI-C5x cells, with rucaparib 10 µM, 100% = cells with rucaparib alone
[29] = at 0.0781 µM, OCI-C5x cells, without rucaparib
[30] = at 0.0781 µM, OCI-P5x cells, with rucaparib 20 µM, 100% = cells with rucaparib alone
[31] = at 0.0781 µM, OCI-P5x cells, without rucaparib
[32] = at 0.313 µM, OCI-C5x cells, with rucaparib 10 µM, 100% = cells with rucaparib alone
[33] = at 0.313 µM, OCI-C5x cells, without rucaparib
[34] = at 0.313 µM, OCI-P5x cells, with rucaparib 20 µM, 100% = cells with rucaparib alone
[35] = at 0.313 µM, OCI-P5x cells, without rucaparib
[36] = at 1.25 µM, OCI-C5x cells, with rucaparib 10 µM, 100% = cells with rucaparib alone
[37] = at 1.25 µM, OCI-C5x cells, without rucaparib
[38] = at 1.25 µM, OCI-P5x cells, with rucaparib 20 µM, 100% = cells with rucaparib alone
[39] = at 1.25 µM, OCI-P5x cells, without rucaparib
[40] = at 5 µM, OCI-C5x cells, with rucaparib 10 µM, 100% = cells with rucaparib alone
[41] = at 5 µM, OCI-C5x cells, without rucaparib
[42] = at 5 µM, OCI-P5x cells, with rucaparib 20 µM, 100% = cells with rucaparib alone
[43] = at 5 µM, OCI-P5x cells, without rucaparib
[44] = stronger effect = lower value, cell number ratio, induced over uninduced
[45] = measured here: relative caspase fold change +Dox/-Dox
[46] = measured here: total cells with miR-34 induction, stronger effect = lower value
[47] = measured here: total cells without miR-34 induction
[48] = MELAS cybrid survival, CellTiter-Glo 48 h, stronger effect = higher value
[49] = Rieske KO mouse fibroblast survival, CellTiter-Glo 72 h

O=C(CCCCCCC(=O)Nc1ccc([C@H]2O[C@@H](CSc3nc(-c4ccccc4)c(-c4ccccc4)o3)C[C@@H](c3ccc(CO)cc3)O2)cc1)NO
active: AC50 [2] 13.2 µM | viability [6, 14] 97.6% | viability [6, 18] 90.6% | viability [6, 22] 90% | viability [6, 26] 72% | viability [6, 27] 79.1% | viability [6, 42] 21.1%
inactive: outcome [1] | outcome [3] | outcome [4] | outcome [5] | viability [6, 12] 114% | viability [6, 13] 141% | viability [6, 15] 111% | viability [6, 16] 112% | viability [6, 17] 131% | viability [6, 19] 114% | viability [6, 20] 115% | viability [6, 21] 132% | viability [6, 23] 108% | viability [6, 24] 112% | viability [6, 25] 130% | viability [6, 28] 112% | viability [6, 29] 139% | viability [6, 30] 102% | viability [6, 31] 106% | viability [6, 32] 116% | viability [6, 33] 137% | viability [6, 34] 104% | viability [6, 35] 109% | viability [6, 36] 110% | viability [6, 37] 139% | viability [6, 38] 106% | viability [6, 39] 116% | viability [6, 40] 128% | viability [6, 41] 158% | viability [6, 43] 108%

O=C1[C@H](Cc2ccc(O)cc2)N2C(=O)CCN(C(=O)NCc3ccccc3)[C@H]2CN1Cc1cccc2ccccc12
6950: cell count [7]
1.66: SSMD [7]
active: AC50 [1] 4.17 µM | AC50 [2] 3.72 µM | AC50 [3] 3.32 µM
inactive: plate-normalised HSF1 focus index [7] 1.09

Cc1ccc(C(=O)OCc2ccc([C@@H](CN)C(=O)Nc3ccc4cnccc4c3)cc2)c(C)c1
active: AC50 [1] 12.9 µM | AC50 [8] 14.4 µM | AC50 [3] 9.1 µM

CC(C)n1ncnc1-c1cn2c(n1)-c1ccc(O[C@@H](C)C(N)=O)cc1OCC2
active: AC50 [1] 1.32 µM | AC50 [8] 1.05 µM | AC50 [3] 0.59 µM

Nc1ccn([C@@H]2O[C@H](CO)[C@@H](O)C2(F)F)c(=O)n1
10.5 and 7.93: z-score [11, 49]
2200: cell count [10, 46]
0.323 and -0.775: z-score [11, 48]
active: AC50 [1] 0.0186 µM | AC50 [2] 0.526 µM | viability [6, 13] 87.2% | viability [6, 14] 74.1% | viability [6, 15] 32.9% | viability [6, 16] 90.4% | viability [6, 17] 93.9% | viability [6, 18] 55.8% | viability [6, 19] 27% | viability [6, 20] 81% | viability [6, 21] 80% | viability [6, 22] 57.2% | viability [6, 23] 22.9% | viability [6, 24] 69.2% | viability [6, 25] 58.3% | viability [6, 26] 47.3% | viability [6, 27] 22% | viability [6, 28] 56.5% | viability [6, 29] 47.8% | viability [6, 30] 50.9% | viability [6, 31] 25.3% | viability [6, 32] 36.8% | viability [6, 33] 35.1% | viability [6, 34] 58.9% | viability [6, 35] 22.7% | viability [6, 36] 33.1% | viability [6, 37] 30.2% | viability [6, 38] 53.9% | viability [6, 39] 25.7% | viability [6, 40] 14.3% | viability [6, 41] 14.2% | viability [6, 42] 42.3% | viability [6, 43] 17.7%
2.54: fold change [10, 45]
inactive: outcome [9] | outcome [4] | outcome [5] | fold change [10, 44] 0.809 | viability [6, 12] 107%
2720: cell count [10, 47]

C[C@@H]1Cc2c([nH]c3ccccc23)[C@@H](c2c(F)cc(/C=C/C(=O)O)cc2F)N1CC(C)(C)F
inactive: outcome [1] | outcome [8]

CCn1c(=O)c(-c2ccn[nH]2)cc2c(C)nc(N)nc21
active: AC50 [1] 7.42 µM | AC50 [8] 5.9 µM | AC50 [3] 4.17 µM

COc1cc(C(=O)O)ccc1NC(=O)[C@@H]1N[C@@H](CC(C)(C)C)[C@](C#N)(c2ccc(Cl)cc2F)[C@H]1c1cccc(Cl)c1F
active: AC50 [1] 6.61 µM | AC50 [8] 14.8 µM | AC50 [3] 9.34 µM | AC50 [4] 11.8 µM

C[C@H]1Oc2cc(cnc2N)-c2c(nn(C)c2C#N)CN(C)C(=O)c2ccc(F)cc21
active: AC50 [1] 14.8 µM | AC50 [8] 10.5 µM | AC50 [3] 9.34 µM

O=C(O)CCCCC(CCSCc1ccccc1)SCc1ccccc1 (centres undefined)
0.838: fold change [10, 45]
0.614: z-score [11, 49]
9470: cell count [10, 46]
inactive: outcome [1] | outcome [8] | outcome [3] | outcome [9] | outcome [4] | outcome [5] | fold change [10, 44] 0.896 | z-score [11, 48] -0.291
10600: cell count [10, 47]

COc1cc(-c2nn(C3CCC(N4CCN(C(C)=O)CC4)CC3)c3ncnc(N)c23)ccc1NC(=O)c1cc2ccccc2n1C (centres undefined)
inactive: outcome [9] | outcome [5]
active: AC50 [1] 3.72 µM | AC50 [8] 7.42 µM | AC50 [3] 4.17 µM | AC50 [4] 7.42 µM

Cc1ccc2c(=O)c3cccc(CC(=O)O)c3oc2c1C
active: viability [6, 12] 94.7% | viability [6, 14] 97% | viability [6, 15] 97.7% | viability [6, 34] 68.4% | viability [6, 35] 19.4%
inactive: outcome [1] | outcome [8] | outcome [3] | outcome [9] | outcome [4] | outcome [5] | fold change [10, 44] 0.947 | z-score [11, 48] -0.329 | viability [6, 13] 116% | viability [6, 16] 105% | viability [6, 17] 110% | viability [6, 18] 102% | viability [6, 19] 101% | viability [6, 20] 108% | viability [6, 21] 116% | viability [6, 22] 105% | viability [6, 23] 103% | viability [6, 24] 113% | viability [6, 25] 116% | viability [6, 26] 107% | viability [6, 27] 111% | viability [6, 28] 115% | viability [6, 29] 114% | viability [6, 30] 110% | viability [6, 31] 113% | viability [6, 32] 116% | viability [6, 33] 115% | viability [6, 36] 118% | viability [6, 37] 127% | viability [6, 38] 104% | viability [6, 39] 112% | viability [6, 40] 103% | viability [6, 41] 123% | viability [6, 42] 104% | viability [6, 43] 122%
6780: cell count [10, 46]
1.03: fold change [10, 45]
7150: cell count [10, 47]
0.338: z-score [11, 49]

CCOc1cc(C(C)(C)C)ccc1C1=N[C@@](C)(c2ccc(Cl)cc2)[C@@](C)(c2ccc(Cl)cc2)N1C(=O)N1CCN(CC(=O)N2CCOCC2)CC1
active: AC50 [1] 11.5 µM | AC50 [8] 14.5 µM | AC50 [3] 10.3 µM
